Assay results: PubChem BioAssay (Tox21)
Results filed as inconclusive are left out. Where a structure was tested more than once in an assay, its records may differ in their call. Active and inactive are the calls of the source. Unless noted, calls come from the whole dose curve.

Tests used:
[1] = Nuclear factor erythroid 2-related factor 2/antioxidant responsive element (Nrf2/ARE) small molecule agonists: qHTS cell viability counter screen in human keratinocytes (AID 1919968; active = well fitted curve in the direction sought with a large enough effect in the repeat runs; an effect the other way counts as inactive or inconclusive; note: nearly all actives have a fitted effect of over 55% in size)
How it was run: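 Measured as CellTiter-Fluor fluorescence, this readout tracks cytotoxicity in the same wells as the ARE-luciferase screen. HaCaT reporter cells (1,500/well) received compounds after a 5 h pre-incubation and were exposed for 23 h.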

[2] = Nuclear factor erythroid 2-related factor 2/antioxidant responsive element (Nrf2/ARE) small molecule agonists: luciferase reporter gene qHTS assay in human keratinocytes (AID 1919969); note: nearly all actives have a fitted effect of over 35% in size; note: potency is the fitted concentration of half-maximal effect
[3] = molecular target: KiSS-1 receptor (Homo sapiens) (UniProt Q969F8); experiment: Human kisspeptin (KISS1R) small molecule agonists, calcium flux assay in KISS1R-HEK293 cells (AID 1920064; active = well fitted curve in the direction sought with a large enough effect in the repeat runs; an effect the other way counts as inactive or inconclusive)
How it was run: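 Measures KISS1R agonism through calcium-sensitive dye fluorescence in stably transfected HEK293 cells, read for 3 min after pin-tool compound delivery; 15-point titrations in triplicate.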

[4] = G protein-coupled receptor (GPCR) small molecule agonists, calcium flux assay: HEK293 wild type cell line counter screen (AID 1920065)
How it was run: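 Readout: fluorescence at 480 nm excitation/540 nm emission, sampled at 1 s intervals for 3 min. Cells had been cultured 18 h, then dye-loaded 1 h at 37 C before compound or ATP addition.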

[5] = p53 small molecule agonists, cell-based qHTS assay with human liver microsomes (AID 1963577);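 note: p53 response element beta-lactamase reporter cells with liver microsomes plus NADPH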
How it was run: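 With metabolic activation: human liver microsomes (0.5 mg/mL final) plus NADPH (0.5 mg/mL final) added alongside compounds to p53RE-bla cells; 16 h 37 C exposure; beta-lactamase read by LiveBLAzer fluorescence.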

[6] = p53 small molecule agonists, cell-based qHTS assay with human liver microsomes: qHTS cell viability counter screen (AID 1963579); note: nearly all actives have a fitted effect of over 45% in size
How it was run: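 Metabolic activation used human liver microsomes and NADPH, both 0.5 mg/mL final, over 16 hours at 37 C on p53RE-bla cells (4,000/well). Cytotoxicity measured by CellTiter-Glo luminescence, 30 min at room temperature.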

[7] = p53 small molecule agonists, cell-based qHTS assay: qHTS cell viability counter screen (AID 1963581); note: nearly all actives have a fitted effect of over 45% in size
How it was run: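 In the same plates used for the p53 bla reporter, HCT-116 cells given compounds for 16 h at 37 C received CellTiter-Glo; luminescence was recorded 30 min later at room temperature.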

[8] = molecular target: 5-hydroxytryptamine receptor 2A (Homo sapiens) (UniProt P28223); experiment: 5-hydroxytryptamine receptor 2A (HTR2A) small molecule antagonists, cell-based qHTS assay (AID 1963586); note: nearly all actives have a fitted effect of over 45% in size
How it was run: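 Antagonist-mode intracellular calcium assay: DOI (4 nM) added after 5 min compound pre-incubation at room temperature to dye-loaded HTR2A-CHO cells. Fluorescence followed for 3 min, sampled every second.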

[9] = molecular target: 5-hydroxytryptamine receptor 2A (Homo sapiens) (UniProt P28223); experiment: 5-hydroxytryptamine receptor 2A (HTR2A) small molecule agonists, cell-based qHTS assay (AID 1963587); note: nearly all actives have a fitted effect of over 30% in size
How it was run: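 HTR2A-CHO cells, plated 18 h at 37 C/5% CO2, dye-loaded 1 h at 37 C; compounds in DMSO added by pin tool (agonist mode). Intracellular calcium flux read as kinetic fluorescence on FDSS over 2 min at 1 s intervals.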

[10] = molecular target: Muscarinic acetylcholine receptor M1 (Homo sapiens) (UniProt P11229); experiment: Cholinergic receptor muscarinic 1 (CHRM1) small molecule antagonists, cell-based qHTS assay (AID 1963588); note: nearly all actives have a fitted effect of over 40% in size
How it was run: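 CHRM1-CHO calcium-flux assay, antagonist mode. Cells were seeded 18 h, dye-loaded 1 h at 37 C and given compound for 5 min at RT, then acetylcholine was added at 50nM. FDSS fluorescence was read 3 min; 15 concentrations, three runs.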

[11] = molecular target: Muscarinic acetylcholine receptor M1 (Homo sapiens) (UniProt P11229); experiment: Cholinergic receptor muscarinic 1 (CHRM1) small molecule agonists, cell-based qHTS assay (AID 1963589); note: nearly all actives have a fitted effect of over 35% in size
How it was run: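 Each compound was tested at 15 concentrations across three independent runs on dye-loaded CHO cells stably expressing human CHRM1, reading intracellular calcium fluorescence kinetically at 1 sec intervals.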

[12] = cAMP Responsive Elements (CRE) small molecule agonists, cell-based qHTS assay (AID 1963590)
How it was run: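 Cell line: CRE-bla HEK 293T; medium DMEM/10% dialyzed FBS/0.1 mM NEAA/1 mM pyruvate/25 mM HEPES; 3 h compound exposure; beta-lactamase FRET readout after 2 h substrate loading at RT.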

[13] = cAMP Responsive Elements (CRE) small molecule antagonists, cell-based qHTS assay (AID 1963591; active = well fitted inhibition curve with a large enough effect in the signal ratio in the repeat runs, not every such curve was filed as active; the % refers to the signal ratio)
How it was run: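 Inhibition of NKH477-driven (0.25 uM final) CRE-beta-lactamase signal in HEK293T cells, 3 h compound exposure at 37 °C, detected by FRET substrate fluorescence.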

[14] = molecular target: Beta-2 adrenergic receptor (Homo sapiens) (UniProt P07550); experiment: Adrenergic beta2 receptor (ADRB2) small molecule antagonists, cell-based qHTS assay (AID 1963592); note: series mostly up to about 92 µM; nearly all actives have a fitted effect of over 50% in size
How it was run: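 Cells (CHO, stable ADRB2 overexpression) incubated 18-20hr at 37C; compounds added from DMSO; agonist mix (1nM isoproterenol, 100uM IBMX, 25uM Ro-20-1724) added; 0.5hr RT; d2-cAMP and anti-cAMP-cryptate added; 1hr RT; 665/615 nm read.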

[15] = molecular target: Beta-2 adrenergic receptor (Homo sapiens) (UniProt P07550); experiment: Adrenergic beta2 receptor (ADRB2) small molecule agonists, cell-based qHTS assay (AID 1963593);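 note: CHO cells stably overexpressing human ADRB2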
How it was run: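 CHO cells stably over-expressing ADRB2 were plated overnight at 37C, then dosed with compounds plus a stimulation mix containing 100uM IBMX and 25uM Ro-20-1724 for 0.5hr at room temperature. cAMP was measured by HTRF competition, 1hr.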

[16] = molecular target: D(2) dopamine receptor (Homo sapiens) (UniProt P14416); experiment: Dopamine D2 receptor (DRD2) small molecule agonists, cell-based qHTS assay (AID 1963594); note: nearly all actives have a fitted effect of over 35% in size
How it was run: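 HEK293 cells stably expressing DRD2 were cultured 24 h at 37 C, then given Ro20-1724 (0.1 mM final) and compounds for 10 min at room temperature. NKH477 (200nM) was then added for 30 min. cAMP was read by HTRF.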

[17] = molecular target: D(2) dopamine receptor (Homo sapiens) (UniProt P14416); experiment: Dopamine D2 receptor (DRD2) small molecule antagonists, cell-based qHTS assay (AID 1963595; active = well fitted inhibition curve with a large enough effect in the signal ratio in the repeat runs, with a control signal flat; the % refers to the signal ratio)
How it was run: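 Human DRD2 antagonist qHTS measuring cAMP by HTRF. The cells are exposed to compound for 10 min, then to NKH477 (200 nM) and quinpirole (12 nM) for 30 min at RT, with Ro20-1724 (0.1 mM) present throughout.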

[18] = p53 small molecule agonists, cell-based qHTS assay with rat liver microsomes (AID 1963578)
How it was run: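 Metabolic activation by rat liver microsomes and NADPH, each 0.5 mg/mL final, added right after compounds to p53RE-bla reporter cells (4,000/well, plated 5 h earlier). 16 h at 37 C, then LiveBLAzer substrate for 2 h at room temperature in the dark; fluorescence read-out.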

[19] = p53 small molecule agonists, cell-based qHTS assay (AID 1963582; active = well fitted activation curve with a large enough effect in the signal ratio in the repeat runs, not every such curve was filed as active; the % refers to the signal ratio)
How it was run: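 Compounds are pin-transferred in DMSO onto p53RE-bla cells and incubated 16 h at 37 C. The B/G FRET beta-lactamase substrate is then applied for 2 h at RT and fluorescence recorded.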

[20] = p53 small molecule agonists, cell-based qHTS assay with rat liver microsomes: qHTS cell viability counter screen (AID 1963580); note: nearly all actives have a fitted effect of over 45% in size
How it was run: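 In HCT-116 cells carrying a p53 response element-bla reporter, compounds were metabolically activated in situ by rat liver microsomes with NADPH over 16 h. Cell ATP content then served as the cytotoxicity measure.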

Measured: Potency

Sequence of Beta-2 adrenergic receptor (Homo sapiens) (P07550 whole entry, looked up): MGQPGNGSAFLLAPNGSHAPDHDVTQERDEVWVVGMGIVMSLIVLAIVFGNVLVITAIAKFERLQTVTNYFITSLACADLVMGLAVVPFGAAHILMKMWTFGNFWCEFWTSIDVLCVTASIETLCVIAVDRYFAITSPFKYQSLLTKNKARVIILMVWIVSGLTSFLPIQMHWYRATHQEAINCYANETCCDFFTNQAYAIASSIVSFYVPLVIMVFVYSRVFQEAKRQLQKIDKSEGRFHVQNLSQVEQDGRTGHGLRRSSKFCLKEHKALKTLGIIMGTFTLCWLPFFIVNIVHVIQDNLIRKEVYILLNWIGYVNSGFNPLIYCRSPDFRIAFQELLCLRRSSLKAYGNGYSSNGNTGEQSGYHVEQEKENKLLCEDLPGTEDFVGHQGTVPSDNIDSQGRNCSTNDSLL
Sequence of 5-hydroxytryptamine receptor 2A (Homo sapiens) (P28223 whole entry, looked up): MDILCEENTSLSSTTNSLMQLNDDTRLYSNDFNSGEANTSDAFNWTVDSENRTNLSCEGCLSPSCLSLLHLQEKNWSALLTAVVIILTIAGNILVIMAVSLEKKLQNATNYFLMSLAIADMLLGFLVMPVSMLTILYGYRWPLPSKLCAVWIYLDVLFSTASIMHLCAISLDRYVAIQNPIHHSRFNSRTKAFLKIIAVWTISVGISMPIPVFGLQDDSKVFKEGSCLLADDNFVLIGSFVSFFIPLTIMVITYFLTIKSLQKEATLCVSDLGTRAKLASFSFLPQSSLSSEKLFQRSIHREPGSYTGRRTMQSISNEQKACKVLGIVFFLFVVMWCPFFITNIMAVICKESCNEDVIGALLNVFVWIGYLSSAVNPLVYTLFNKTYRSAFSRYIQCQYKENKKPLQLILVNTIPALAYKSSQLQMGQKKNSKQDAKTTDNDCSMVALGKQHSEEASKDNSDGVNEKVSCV
Sequence of D(2) dopamine receptor (Homo sapiens) (P14416 whole entry, looked up): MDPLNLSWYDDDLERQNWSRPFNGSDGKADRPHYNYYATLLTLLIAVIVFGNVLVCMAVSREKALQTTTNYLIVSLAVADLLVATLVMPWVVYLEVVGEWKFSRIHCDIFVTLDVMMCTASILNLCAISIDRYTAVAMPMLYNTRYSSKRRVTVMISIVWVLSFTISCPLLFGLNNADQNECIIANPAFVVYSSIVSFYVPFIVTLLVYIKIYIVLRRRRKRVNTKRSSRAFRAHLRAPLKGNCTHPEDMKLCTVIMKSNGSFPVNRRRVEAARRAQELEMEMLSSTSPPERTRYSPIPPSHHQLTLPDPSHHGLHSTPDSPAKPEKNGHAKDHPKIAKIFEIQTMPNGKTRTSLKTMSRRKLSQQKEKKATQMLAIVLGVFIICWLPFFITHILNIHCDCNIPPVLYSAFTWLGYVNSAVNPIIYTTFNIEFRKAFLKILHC
Sequence of Muscarinic acetylcholine receptor M1 (Homo sapiens) (P11229 whole entry, looked up): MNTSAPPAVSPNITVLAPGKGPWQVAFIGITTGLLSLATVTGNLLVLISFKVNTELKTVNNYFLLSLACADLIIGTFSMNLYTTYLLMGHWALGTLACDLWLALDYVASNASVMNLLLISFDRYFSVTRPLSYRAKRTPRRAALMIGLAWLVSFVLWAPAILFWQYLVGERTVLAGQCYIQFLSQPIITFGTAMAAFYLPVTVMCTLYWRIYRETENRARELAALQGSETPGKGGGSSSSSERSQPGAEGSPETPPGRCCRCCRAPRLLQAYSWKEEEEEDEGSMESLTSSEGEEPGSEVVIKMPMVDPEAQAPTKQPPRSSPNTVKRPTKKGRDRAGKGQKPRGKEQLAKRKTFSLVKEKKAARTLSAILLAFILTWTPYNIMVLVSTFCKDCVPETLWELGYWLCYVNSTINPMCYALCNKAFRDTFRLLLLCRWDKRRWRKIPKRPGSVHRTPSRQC
Sequence of KiSS-1 receptor (Homo sapiens) (Q969F8 whole entry, looked up): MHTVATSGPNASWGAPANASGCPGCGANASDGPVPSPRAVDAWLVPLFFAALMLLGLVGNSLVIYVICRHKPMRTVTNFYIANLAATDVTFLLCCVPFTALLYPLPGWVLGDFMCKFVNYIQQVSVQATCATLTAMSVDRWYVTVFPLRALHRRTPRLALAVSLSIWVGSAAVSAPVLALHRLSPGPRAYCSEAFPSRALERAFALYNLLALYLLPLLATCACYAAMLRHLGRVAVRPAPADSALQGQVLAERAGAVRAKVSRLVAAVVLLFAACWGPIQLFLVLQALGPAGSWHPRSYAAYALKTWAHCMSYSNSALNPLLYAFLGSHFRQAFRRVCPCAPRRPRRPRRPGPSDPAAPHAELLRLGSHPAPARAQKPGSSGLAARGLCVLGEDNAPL

C=C(C)[C@@H]1CCC2=CCC[C@@H](C)[C@]2(C)C1
not listed: [18] | [19] | [20]
inactive: all other assays above

Cc1cccc2c1ccc1ccccc12
not listed: [5] | [11] | [15] | [17] | [20]
inactive: all other assays above

COc1cc(C(=O)N2CCCCCCC2)cc(OC)c1OC
not listed: [4] | [7] | [17] | [20]
inactive: all other assays above

OC[C@H]1O[C@@H]2O[C@H]3[C@H](O)[C@@H](O)[C@@H](O[C@H]4[C@H](O)[C@@H](O)[C@@H](O[C@H]5[C@H](O)[C@@H](O)[C@@H](O[C@H]6[C@H](O)[C@@H](O)[C@@H](O[C@H]7[C@H](O)[C@@H](O)[C@@H](O[C@H]8[C@H](O)[C@@H](O)[C@@H](O[C@H]1[C@H](O)[C@H]2O)O[C@@H]8CO)O[C@@H]7CO)O[C@@H]6CO)O[C@@H]5CO)O[C@@H]4CO)O[C@@H]3CO
not listed: [5] | [8] | [9] | [10] | [11] | [18] | [19]
inactive: all other assays above

C[N+](C)(C)CC(O)CCl (centres undefined)
not listed: [15] | [18]
inactive: all other assays above

Cc1cccc(C)c1[N+](=O)[O-]
not listed: [5] | [18] | [19]
inactive: all other assays above

CCCCCCCCCCCCCCO
not listed: [4] | [7] | [15]
inactive: all other assays above

CC(C)=C1CC[C@@H](C)CC1=O
not listed: [6] | [15] | [17]
inactive: all other assays above

Cn1cnc([N+](=O)[O-])c1Sc1ncnc2nc[nH]c12
27.1 µM (active) and inactive: [2]
not listed: [7] | [8] | [9] | [10] | [11] | [15] | [19]
inactive: all other assays above

CCCN1C=CN(C)C1
not listed: [5] | [18] | [19]
inactive: all other assays above

CC1OC1C1CCC2(C)OC2C1 (centres undefined)
not listed: [5] | [10] | [12] | [15]
inactive: all other assays above

CC(C(=O)O)c1cccc(C(=O)c2ccccc2)c1 (centres undefined)
inactive: [1] | [2] | [3] | [4] | [19] | [14] | [15] | [16]

COc1cccc(OC)c1
not listed: [7]
inactive: all other assays above

O=C(O)CCCCCC(=O)O
not listed: [15] | [18]
inactive: all other assays above

C[C@@H]1CCN(C(=O)[C@H](CCCN=C(N)N)NS(=O)(=O)c2cccc3c2NC[C@H](C)C3)[C@@H](C(=O)O)C1
not listed: [4] | [15]
inactive: all other assays above
